The text below walks through data of PubChem BioAssay AID588579 (National Center for Advancing Translational Sciences (NCATS), 2011).

About 2,200 (0.55%) of roughly 400,000 compounds were called active. A call without a number means that no potency is given here. About 1% were inconclusive and are not listed. This excerpt belongs to a sample that is enriched for actives. A number with no mark means an inactive call. The call rests on the fitted dose curve; in most records, active means well fitted inhibition curve with a large enough effect; inconclusive means small, poorly fitted or top-dose-only effect, or another doubt; inactive means no such curve, though single readings can be large or run the other way.
Potency means the concentration at half of the fitted maximal effect.

DNA polymerase kappa (Homo sapiens), sequence (Q9UBT6 whole entry, looked up): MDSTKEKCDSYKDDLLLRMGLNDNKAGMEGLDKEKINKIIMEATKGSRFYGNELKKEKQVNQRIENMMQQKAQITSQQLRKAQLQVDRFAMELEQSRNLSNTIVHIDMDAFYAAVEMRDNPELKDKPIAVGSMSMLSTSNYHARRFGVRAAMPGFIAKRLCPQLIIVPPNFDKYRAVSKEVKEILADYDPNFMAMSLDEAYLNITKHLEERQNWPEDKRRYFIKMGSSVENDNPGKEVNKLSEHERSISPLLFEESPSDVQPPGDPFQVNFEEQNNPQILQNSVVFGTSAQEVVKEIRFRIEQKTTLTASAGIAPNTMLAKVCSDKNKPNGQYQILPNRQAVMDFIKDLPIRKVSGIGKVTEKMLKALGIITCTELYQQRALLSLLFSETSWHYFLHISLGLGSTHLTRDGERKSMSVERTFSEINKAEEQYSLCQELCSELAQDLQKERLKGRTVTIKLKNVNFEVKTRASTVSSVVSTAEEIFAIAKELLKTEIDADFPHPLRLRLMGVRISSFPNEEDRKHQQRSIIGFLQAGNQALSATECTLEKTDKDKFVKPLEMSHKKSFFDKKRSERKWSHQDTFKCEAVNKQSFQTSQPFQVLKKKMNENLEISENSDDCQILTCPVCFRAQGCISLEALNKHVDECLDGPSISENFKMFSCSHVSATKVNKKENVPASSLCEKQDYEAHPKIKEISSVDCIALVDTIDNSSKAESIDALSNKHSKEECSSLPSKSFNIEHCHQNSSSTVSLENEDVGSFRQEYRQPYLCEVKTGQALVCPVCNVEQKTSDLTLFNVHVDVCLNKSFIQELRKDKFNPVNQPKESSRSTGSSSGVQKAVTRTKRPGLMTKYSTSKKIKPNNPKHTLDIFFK

This test concerns the target DNA polymerase kappa (Homo sapiens) (UniProt Q9UBT6). As to the kind of experiment: qHTS for Inhibitors of Polymerase Kappa. Conditions: purified Pol kappa, fluorescent DNA synthesis assay, 10 min; series mostly up to 107 µM. As for the experimental part:
The processing and repair of DNA interstrand crosslinks (ICL) in eukaryotic cells are extremely complex, potentially involving multiple DNA repair and damage tolerance pathways, including homologous recombination, nucleotide excision repair, translesion synthesis (TLS), and cell cycle checkpoints.
To that end, in a collaboration between the Oregon Health & Science University and the NIH Chemical Genomics Center a 1536-well high-throughput screen was developed. This fluorescent screen was assayed against the NIH Molecular Libraries Small Molecule Repository (MLSMR) to discover inhibitors of Pol Kappa.
NIH Chemical Genomics Center [NCGC]
NIH Molecular Libraries Probe Centers Network [MLPCN]
Assay Submitter (PI): Stephen Lloyd, Oregon Health & Science University
Three microliters of reagents (buffer in column 3 and 4 as negative control and 10 nM Pol kappa in columns 1, 2, and 5-48) were dispensed into a 1536-well black solid-bottom plate. Compounds (23 nL) were transferred via Kalypsys pin tool equipped with 1536-pin array. The plates were then incubated for 15 min at room temperature, and 1 uL substrate (50 nM final concentration) were then added to start the reaction and kinetically read twice at 0 min and 10 min on the Viewlux reader
On the technique in general: In qHTS, concentration-response curves come from the screen itself.
As to `O=c1cc(-c2ccc(O)c(O)c2)oc2cccc(O)c12`, the Potency was 6.31 µM (active).
On the same count and under the same terms, with `COc1ccccc1CNc1nc(-c2c(C)noc2C)nc2ccccc12` the entry was “inactive”.
Consider `O=C(Nc1ccccc1)c1ccccc1OCc1ccccc1`, for which the Potency result was “inactive”.
Still for that read-out and setting: in the case of `O=C(O)C1=C/C(=C/C=[N+]2c3cc(O)c(O[C@H]4OC(CO)[C@@H](O)[C@@H](O)[C@@H]4O)cc3C[C@@H]2C(=O)[O-])C[C@H](C(=O)O)N1` (stereo partly specified) it was “inactive”; in that of `Cc1nn2c3cc(N4CCOCC4)ccc3nc2c2ccccc12`, “inactive”.
Same read-out and setting: in the case of `CN(C)[C@@H]1C(=O)C(C(N)=O)=C(O)[C@@]2(O)C(=O)C3=C(O)c4c(O)ccc(Cl)c4[C@@H](O)[C@H]3C[C@@H]12` it was 89.1 µM (active).
For `C=C(C)C(=O)Nc1cccc(C2=NOC3(C2)C[C@H](C(N)=O)N(C(=O)C(c2ccccc2)c2ccccc2)C3)c1` (stereo partly specified), the Potency is 25.1 µM (active).
The same measure, in the same setting: in the case of `COc1ccccc1CNc1ncncc1-c1cccnc1` it was “inactive”; in that of `COc1ccccc1CNc1ccnc(-c2c(C)noc2C)n1`, “inactive”.
Still for that read-out and setting: with `CCOc1ccc(NC(=O)c2ncoc2-c2ccco2)cc1` the entry was “inactive”.
On the same count and under the same terms, with `CC(=O)OCC(=O)C1CCC2C3CCC4=CC(=O)CC[C@@]4(C)C3CC[C@]12C` (stereo partly specified) the entry was “inactive”.
For `COC(=O)N1CCC[C@@]2(CCN(C(=O)NC(C)C)C2)C1`, the Potency entry is “inactive”.
Same read-out and setting: in the case of `O=C(Nc1ccc(Cl)cc1)c1cnn2c1NC(=C1CC1)C=C2C(F)F` it was “inactive”.
Still for that read-out and setting: with `CC(=O)Nc1ccc(NC(=O)C2CCCN2S(=O)(=O)c2cccc(C(F)(F)F)c2)cc1` (stereo unspecified) the entry was “inactive”; with `COc1ccc(Br)cc1/C=N/Nc1ccc(S(=O)(=O)Nc2ccccc2C(=O)O)cc1[N+](=O)[O-]`, 39.8 µM (active).
For the compound `NC(=O)c1sc(-c2ccsc2)cc1N`, the activity, negative = inhibition was 7.11% [at 19.4 µM].
With `CCc1c2c(nc3ccc(O)cc13)-c1cc3c(c(=O)n1C2)COC(=O)[C@]3(O)CC`, the Potency entry is “inactive”.
In the case of `COC(=O)c1ccc2c(c1)N(CC(=O)Nc1ccc(C)c(C)c1)C(=O)c1ccccc1S2`, the activity, negative = inhibition is -9.25% [at 60.1 µM].
The same measure, in the same setting: in the case of `CCCCC/C=C\CC1OC1CCCCCCCC(=O)O` (stereo unspecified) it was -0.735% [at 19.4 µM].
On to `Cc1noc2ncnc(NCc3ccccc3Cl)c12`, for which the Potency result was “inactive”.
Same read-out and setting: with `COc1ccc(CNc2ncncc2-c2ccccc2OC)c(OC)c1` the entry was “inactive”.
Turning to `CCc1ccc2oc(-c3ccc(C)c(NC(=O)/C=C/c4ccco4)c3)nc2c1`, the Potency entry is “inactive”.
The same measure, in the same setting: in the case of `COc1cc(OC)c(/C=C/c2ccnc3ccccc23)c(OC)c1` it was “inactive”.
On the same count and under the same terms, in the case of `COc1ccccc1C(=O)N/C(=C/c1ccco1)C(=O)Nc1ccc(C(=O)O)cc1` it was 50.1 µM (active); in that of `CCN(c1ccc(Cl)cc1)S(=O)(=O)c1nnc(NC(=O)c2ccco2)s1`, “inactive”; in that of `COc1ccccc1CNc1ncncc1-c1cccc(NS(C)(=O)=O)c1`, “inactive”.
With `OCCN1CCN(CC/C=C2\c3ccccc3Sc3ccc(C(F)(F)F)cc32)CC1`, the activity, negative = inhibition was -8.78% [at 12 µM].
Still for that read-out and setting: in the case of `COCCn1c(=O)c(-c2ccc(OC)cc2)nc2cnc(Oc3cccc(Cl)c3)nc21` it was -1.11% [at 60.1 µM].
For the compound `Cc1cccc(C(=O)NC(=S)N2CCN(c3ccc([N+](=O)[O-])cc3)CC2)c1`, the Potency entry was “inactive”.
Take `C/C=C/C=N/NC(=O)c1ccncc1`: the activity, negative = inhibition is -3.32% [at 19.4 µM].
Still for that read-out and setting: with `Cc1cc(N(C)C)nc(Cl)n1` the figure was -8.53% [at 12 µM].
For the compound `Cc1cc(C)c2nc(SCC(=O)N(C)C3CCS(=O)(=O)C3)cc(C)c2c1` (stereo unspecified), the activity, negative = inhibition is 1.73% [at 60.1 µM].
As to `CCOc1ccccc1/C=c1\sc2nc(-c3ccco3)nn2c1=O`, the Potency was 89.1 µM (active).
Turning to `Oc1ccc2c(c1)OCC1c3cc4c(cc3OC21)OCO4` (stereo unspecified), the Potency entry is “inactive”.
The same measure, in the same setting: with `Cc1ccc(Cn2cnc3c(cnn3C(C)(C)C)c2=O)c(F)c1` the entry was “inactive”; with `O=C(CN1CCN(S(=O)(=O)c2cc(Cl)ccc2Cl)CC1)c1ccc(O)c(O)c1`, 28.2 µM (active).
Same read-out and setting: with `O=C(c1ccncc1)N1CCC2(CCN(Cc3cc(C(F)(F)F)cc(C(F)(F)F)c3)CC2)CC1` the entry was “inactive”; with `C=C1C=C(C)n2ncc(C(=O)Nc3ccccc3O)c2N1`, “inactive”.
Take `OCCC(O)CO` (stereo unspecified): the Potency result is “inactive”.
Take `COc1cc(/C=C/C(=O)OCC(=O)Nc2cccc(Oc3ccccc3)c2)ccc1O`: the Potency entry is “inactive”.
Still for that read-out and setting: in the case of `CN1C(=O)/C(=C/c2ccco2)SC1=Nc1cccc(C(=O)O)c1` it was 20 µM (active).
Turning to `CCOC(=O)C1C/C(=C\C(C)=O)c2cccc(C(F)(F)F)c2O1` (stereo unspecified), the Potency entry was “inactive”.
Still for that read-out and setting: with `O=C(c1cnccn1)N1CCC2(CCCN(Cc3ccccc3)C2)CC1` the entry was “inactive”.
The same measure, in the same setting: in the case of `Cn1cccc1C(=O)N1CCC2(CC1)CN(c1cccc(-c3ccccc3)c1)C2` it was “inactive”; in that of `COc1ccc(S(=O)(=O)NC(C)c2ccccc2)cc1C(=O)N1CCCCC1` (stereo unspecified), “inactive”.
Still for that read-out and setting: in the case of `COc1ccccc1Nc1cc(C(=O)NCCCN(C)C2CCCCC2)c2ccccc2n1` it was “inactive”; in that of `COc1ccccc1-n1c(-c2cc(-c3ccco3)[nH]n2)n[nH]c1=S`, 17.8 µM (active); in that of `COc1ccc(/C=C/c2ccnc3ccccc23)cc1OC`, “inactive”.
With `SCc1nc2ccc(Cl)cc2[nH]1`, the Potency result is “inactive”.
Still for that read-out and setting: with `CC1OC(OCC2OC(Oc3c(-c4ccc(O)c(O)c4)oc4cc(O)cc(O)c4c3=O)C(O)C(O)C2O)[C@@H](O)C(O)C1O` (stereo partly specified) the figure was 10 µM (active); with `CCCCOc1ccc(C(=O)NO)cc1`, “inactive”.
Turning to `COc1cc2c(cc1OC)CC(=O)N(CCCN(C)C[C@H]1Cc3cc(OC)c(OC)cc31)CC2`, the activity, negative = inhibition is 3.96% [at 19.4 µM].
`COCCNc1ccnc(-c2cccc(NS(C)(=O)=O)c2)n1`: the Potency entry is “inactive”.
As to `COCCn1c(SCC(=O)N2CCCCCC2)nc2c(c1=O)SCC2`, the Potency result is “inactive”.
In the case of `C=C1c2c(Cl)ccc(O)c2C(O)=C2C(=O)[C@]3(O)C(O)=C(C(N)=O)C(=O)[C@@H](N(C)C)[C@@H]3[C@@H](O)C12` (stereo partly specified), the Potency is 3.98 µM (active).
Still for that read-out and setting: in the case of `CC(=O)Oc1c2c(c3c(c1CC=C(C)C)O[C@@]14C(=CC5CC1C(C)(C)OC4(C/C=C(\C)C(=O)O)C5=O)C3=O)OC(C)(CCC=C(C)C)C=C2` (stereo partly specified) it was 31.6 µM (active).
